Screening data (PubChem)
Most compounds without a hit are left out; they make up all but 6.6% or so of the library.
KB-3-1 tox: KB-3-1 parental cell cytotoxicity. KB-3-1 viability, CellTiter-Glo ATP luminescence, 72 h. AID 1347075. hit rate 1.4% among 400,000. Potency, µM (series often up to 46.1 µM), usual class: cytotoxic; also: nearly all actives have a fitted effect of over 60% in size
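Screening of KB-3-1 cells (DMEM, 10% FBS, phenol-red free) ran from lowest to highest compound concentration; after 72 h at 37 °C viability was read luminescently and curves fitted.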
PTAP TSG101 blk: blocks PTAP/TSG101 interaction to inhibit HIV-1 budding; Potency, µM (doses to about 115 µM), hits mostly inhibitors; Fluorescence polarization, FITC-PTAP peptide / Tsg101 binding; AID 493005; Q99816; 340,000 tested, under 10 active; active = well fitted inhibition curve with a large enough effect in the main read-out, with a control signal flat, not every such curve was filed as active; inconclusive = small, poorly fitted or top-dose-only effect, or effect the other way, or a change in a side signal; inactive = no such curve, though single readings can be large or run the other way
Target sequence (Q99816 whole entry, looked up): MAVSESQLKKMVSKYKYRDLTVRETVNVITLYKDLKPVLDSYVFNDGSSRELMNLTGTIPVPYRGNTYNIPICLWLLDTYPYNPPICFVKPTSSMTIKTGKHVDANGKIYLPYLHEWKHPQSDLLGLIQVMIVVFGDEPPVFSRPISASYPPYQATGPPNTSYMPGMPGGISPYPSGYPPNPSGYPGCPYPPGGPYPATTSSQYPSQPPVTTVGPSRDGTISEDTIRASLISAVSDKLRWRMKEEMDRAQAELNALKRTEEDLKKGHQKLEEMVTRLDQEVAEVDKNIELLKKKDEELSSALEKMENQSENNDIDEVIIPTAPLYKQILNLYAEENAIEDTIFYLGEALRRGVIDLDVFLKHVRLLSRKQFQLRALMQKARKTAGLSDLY
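Tsg101 binding domain (10 uM final) was mixed with compound and a FITC-labeled PTAP peptide (50 nM final) in HEPES pH 7.5 buffer with NaCl, Tween 20, EDTA and TCEP; fluorescence polarization was read after 20 min at r.t.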
RGS4 inh: human RGS4 inhibition. P49798. Transcreener GDP fluorescence polarization, RGS4-accelerated GTP hydrolysis. Potency, µM (titrated, usually from 114 µM), actives largely listed as inhibitors. hit rate 0.039% among 390,000; also: nearly all actives have a fitted effect of over 75% in size
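MLSMR compounds (23 nl, pin-transferred) preincubated 10 min at room temperature with a 500nM (2x) first reagent, then RGS4 at 900nM (2x) plus Transcreener GDP mix added; fluorescence polarization (620/688 nm) read before and after 90 min at 30 °C.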
SW480 rereplic: inducers of DNA re-replication in SW480 colon cancer cells | SW480 DNA re-replication, Hoechst DNA content imaging, 48 h | hit rate 1.8% among 340,000 | Potency, µM (series often up to 46.1 µM), actives largely listed as activators; also: nearly all actives have a fitted effect of over 55% in size
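Image-based read-out: total Hoechst fluorescence of nuclei (405 nm excitation, 500-530 nm emission), with hits raising the fraction of high-intensity nuclei. SW480 colon cells incubated 48 hr with compounds at 37 C.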
KB-V1 cytotox: KB-V1 MDR subline cytotoxicity; KB-V1 MDR cells viability, CellTiter-Glo, 72 h; Potency, µM (highest dose often 46.1 µM), most hits filed as cytotoxic; hit rate 3.4% among 400,000; AID 1347076; also: nearly all actives have a fitted effect of over 60% in size
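Cytotoxicity toward P-gp-expressing KB-V1 cells was determined as loss of CellTiter-Glo luminescence after 72 h at 37 degrees C. Compounds were tested in quantitative HTS format across a concentration range, with curves fitted to normalized data.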
MCF10A rerep: inducers of DNA re-replication in MCF 10A breast cells; MCF 10A DNA re-replication, Hoechst nuclear intensity, 48 h; Potency, µM (highest dose often 46.1 µM), usual class: activators; hit rate 2.9% among 350,000; AID 624296; also: nearly all actives have a fitted effect of over 50% in size
Each line names hits and unclear results; the compound was inactive in the other large screens. Unless noted, calls follow the shape of the dose curve; as a rule, active = well fitted curve in the direction sought with a large enough effect; inconclusive = small, poorly fitted or top-dose-only effect, or another doubt; inactive = no such curve, though single readings can be large; an effect the other way counts as inactive or inconclusive.

COc1ccc(S(=O)(=O)c2cn(C)c3cc(N4CCCC4)c(F)cc3c2=O)cc1	none (no result: PTAP TSG101 blk, SW480 rereplic, MCF10A rerep)
Cc1cc(NC(=O)c2ccc(OCC3CCCO3)cc2)ccc1Br (stereo not given)	KB-V1 cytotox inconclusive (no result: PTAP TSG101 blk, RGS4 inh, SW480 rereplic, MCF10A rerep)
Cc1ccc(C)c(CN2CCC(CNC(=O)C(CC(C)C)N3Cc4ccccc4C3=O)CC2)c1 (stereo not given)	none (no result: PTAP TSG101 blk, SW480 rereplic, MCF10A rerep)
COc1ccc(-n2c(SC(C)C(=O)Nc3ncc(Cl)cc3Cl)nc3ccccc32)cc1 (stereo not given)	KB-3-1 tox 20.6µM, SW480 rereplic inconclusive, KB-V1 cytotox 2.06µM, MCF10A rerep inconclusive
Cc1cc(CN(C)C(=O)c2cc(COc3ccc(F)cc3Cl)on2)n[nH]1	KB-V1 cytotox 20.6µM
CN(CC(=O)Nc1cccc(F)c1)C(=O)CCSc1ccc(F)cc1	KB-3-1 tox 8.2µM, KB-V1 cytotox inconclusive, MCF10A rerep inconclusive
O=C(c1cc(N2C(=O)C3C4CCC(C4)C3C2=O)ccc1Cl)N1CCN(c2ccccc2F)CC1 (stereo not given)	KB-3-1 tox inconclusive, SW480 rereplic inconclusive, KB-V1 cytotox 4.11µM
CN(C)CCNC(=O)C(c1ccccc1)c1ccccc1	none
COc1ccc(C(=O)COc2ccccc2C#N)cc1	MCF10A rerep 16µM
COc1cccc(C(c2c(NC(=O)c3ccco3)sc(C)c2C)N2CCOCC2)c1 (stereo not given)	KB-3-1 tox 23µM, KB-V1 cytotox inconclusive, MCF10A rerep 21µM
CC(C)CC(C(=O)OCC(=O)N1CCN(c2ccccc2)CC1)N1C(=O)c2ccccc2C1=O (stereo not given)	KB-V1 cytotox 16µM
CCN(CC)S(=O)(=O)c1cc(C)ccc1SC	SW480 rereplic 23µM
COc1ccc(/C(C)=N/Nc2nncc3ccccc23)cc1	none
COc1cc2c(cc1OC)C(C)N(C(=O)c1nccnc1C(=O)O)CC2 (stereo not given)	none
COc1cccc(OCC(O)CN2CCC(CN3C(=O)c4cccc5cccc(c45)C3=O)CC2)c1 (stereo not given)	SW480 rereplic inconclusive, MCF10A rerep inconclusive
CCCC(=O)N(c1ccc2oc(-c3ccccc3)c(C(=O)OCC)c2c1)S(=O)(=O)c1ccc(C)cc1	none (no result: KB-3-1 tox, PTAP TSG101 blk, SW480 rereplic, KB-V1 cytotox, MCF10A rerep)
O=c1[nH]c(/C=C/c2ccccc2F)nc2ccccc12	KB-3-1 tox 4.61µM, SW480 rereplic 3.66µM, KB-V1 cytotox 2.59µM, MCF10A rerep 8.2µM
CCOC(=O)N1CCN(c2ncc3c(n2)CC(c2ccc(OC)c(OC)c2)CC3=O)CC1 (stereo not given)	KB-3-1 tox inconclusive, KB-V1 cytotox 4.1µM (no result: PTAP TSG101 blk, SW480 rereplic, MCF10A rerep)
CCCCCn1c(=O)[nH]c2cc(C(=O)N3CCN(Cc4ccc5c(c4)OCO5)CC3)ccc2c1=O	none
COc1ccccc1-c1nn2c(C(F)(F)F)nnc2s1	KB-3-1 tox inconclusive, KB-V1 cytotox 7.3µM
COc1cccc(N2CCN(C(=S)Nc3ccc(F)cc3)CC2)c1	none
O=C(Nc1cccc(C(F)(F)F)c1)c1sc(Cl)nc1C(F)(F)F	MCF10A rerep 21µM
Cn1nc(-c2ccccc2)c(C(O)c2ccc(Cl)cc2)c1Cl (stereo not given)	none
O=S(=O)(c1cccc(NC(=S)N2CCN(c3cccc(Cl)c3)CC2)c1)C(F)F	MCF10A rerep inconclusive
O=C(O)CCN1CC2([N+](=O)[O-])CC=C(OCCO)C([N+](=O)[O-])(C1)C2 (stereo not given)	SW480 rereplic 3.7µM
CCN1CCN(C(=O)CN(c2cc(OC)ccc2OC)S(C)(=O)=O)CC1	none
CCn1c(SCC(=O)Nc2ccccc2N2CCOCC2)nnc1-c1ccccc1O	none
Cn1c(=O)c([N+](=O)[O-])c(Cl)c2ccccc21	KB-3-1 tox inconclusive, SW480 rereplic 16µM, MCF10A rerep 3.7µM
